The source of these data is the supplement of paper PMC10105736.
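Also: HEK293T cells with Epo stimulation, STAT-responsive firefly luciferase reporter, fold induction versus unstimulated cells divided by the larger fold induction of two negative controls lacking either bait or prey.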

Chain of tgo (chain, as listed by the source): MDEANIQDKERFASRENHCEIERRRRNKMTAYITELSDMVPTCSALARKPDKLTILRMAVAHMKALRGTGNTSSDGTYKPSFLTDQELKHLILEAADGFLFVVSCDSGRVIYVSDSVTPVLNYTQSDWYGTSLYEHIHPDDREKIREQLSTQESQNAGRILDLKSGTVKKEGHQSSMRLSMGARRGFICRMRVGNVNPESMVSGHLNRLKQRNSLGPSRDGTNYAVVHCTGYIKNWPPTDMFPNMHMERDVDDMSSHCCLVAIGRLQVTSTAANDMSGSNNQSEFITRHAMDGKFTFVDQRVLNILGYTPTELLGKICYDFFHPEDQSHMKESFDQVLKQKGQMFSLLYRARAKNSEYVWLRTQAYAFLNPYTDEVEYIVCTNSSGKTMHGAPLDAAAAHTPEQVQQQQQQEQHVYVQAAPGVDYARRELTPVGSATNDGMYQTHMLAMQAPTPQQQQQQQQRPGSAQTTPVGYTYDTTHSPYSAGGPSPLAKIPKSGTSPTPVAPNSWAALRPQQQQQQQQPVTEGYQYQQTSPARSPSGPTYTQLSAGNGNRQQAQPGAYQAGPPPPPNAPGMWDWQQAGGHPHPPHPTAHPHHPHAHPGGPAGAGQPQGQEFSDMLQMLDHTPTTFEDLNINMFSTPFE

The subject of one assay is sim. Description: MAPPIT interaction score (arbitrary units); higher = stronger binary interaction signal, active = hit call of the paper. The settings on record: MAPPIT configuration: N-C; pair source set: Lit-BM-16. Here is the method:
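MAPPIT in HEK293T cells: Drosophila bait and prey ORFs (from the FlyBi ORF collection) were co-transfected in quadruplicate, with two wells stimulated by erythropoietin. Interaction-dependent JAK-STAT activation was read out with a STAT-responsive firefly luciferase reporter. Positive calls use the 99th percentile of random reference set (RRS) scores within each batch […]. Batches Dvs01 and Dvs02 used the N-N configuration and Dvs04 the N-C configuration. Pairs come from FlyBi screens, CuraGen, DPiM, Finley Y2H, Lit-BM-16, Lit-BS-16 and RRS.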
In the case of tgo, the MAPPIT interaction score is 2.23 (inactive).

The assay is the same for the next values; noted with them: MAPPIT configuration: N-N; pair source set: Lit-BM-16.
As for tgo, the MAPPIT interaction score is 1.37 (inactive).
